Assays:
Assay type in all cases: functional
[1] = target: Solute carrier family 2, facilitated glucose transporter member 1 (Homo sapiens) (UniProt P11166); assay: ST_JUDE_LEISH: Cytotoxicity at 2uM final concentration against transgenic Leishmania Mexicana promastigotes LmGLUT1 that are glucose transport deficient and complemented with the human glucose transporter GLUT1. Activity is measured by DNA content using SYBR green in vitro
[2] = target: Hexose transporter 1 (Plasmodium falciparum) (UniProt O97467); assay: ST_JUDE_LEISH: Cytotoxicity at 2uM final concentration against transgenic Leishmania Mexicana promastigotes LmPfHT that are glucose transport deficient and complemented with the Plasmodium falciparum hexose transporter. Activity is measured by DNA content using SYBR green in vitro
[3] = target: Glucose transporter (Leishmania mexicana) (UniProt O61059); assay: ST_JUDE_LEISH: Cytotoxicity at 2uM final concentration against transgenic Leishmania Mexicana promastigotes LmGT2 that are glucose transport deficient and complemented with the L. Mexicana glucose transporter 2. Activity is measured by DNA content using SYBR green in vitro

Chain of Solute carrier family 2, facilitated glucose transporter member 1 (Homo sapiens) (P11166 whole entry): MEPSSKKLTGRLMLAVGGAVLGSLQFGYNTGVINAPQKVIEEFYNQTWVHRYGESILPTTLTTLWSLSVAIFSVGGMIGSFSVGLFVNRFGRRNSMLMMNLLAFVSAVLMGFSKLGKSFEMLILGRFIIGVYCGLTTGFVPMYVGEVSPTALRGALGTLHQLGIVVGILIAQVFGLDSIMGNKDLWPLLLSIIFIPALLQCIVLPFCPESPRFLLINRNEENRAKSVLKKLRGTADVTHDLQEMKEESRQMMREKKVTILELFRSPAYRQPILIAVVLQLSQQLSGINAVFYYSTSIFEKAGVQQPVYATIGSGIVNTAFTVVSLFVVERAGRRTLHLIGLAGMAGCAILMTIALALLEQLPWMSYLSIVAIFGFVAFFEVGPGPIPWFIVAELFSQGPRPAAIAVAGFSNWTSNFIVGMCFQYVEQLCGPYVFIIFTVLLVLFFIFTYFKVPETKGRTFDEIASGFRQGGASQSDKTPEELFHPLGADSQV

Structure (SMILES)	inhibition [1] [%]	inhibition [2] [%]	inhibition [3] [%]
CN1CCC(Oc2ccc(NC(=O)c3ccc4c(=O)n(Cc5ccccc5)cnc4c3)cc2Cl)CC1	32.8	57.4	8.76
Cc1cc(C=C(P(=O)(OC(C)C)OC(C)C)P(=O)(OC(C)C)OC(C)C)c2ccccc2c1O	6.71	7.2	1.63
Cc1ccc(Nc2nc(C)cc(Nc3cccc(NS(C)(=O)=O)c3)n2)cc1	11.5	12.5	9.23
CCCCc1ccc(C(=O)Nc2ccc3nc(N4CCN(C)CC4)cc(C)c3c2)cc1	2.19	3.48	3.48
COc1ccc(Cl)cc1N1CCN(CCCNC(=O)c2ccc(-c3nc4cc(Cl)c(C)cc4[nH]3)s2)CC1	4.06	1.78	1.42
O=S(=O)(NC1CCN(c2ccnc3cc(Cl)ccc23)C1)c1cccs1 (stereo unspecified)	0.41	-0.12	1.61
CCCCOC(=O)C1=C(C)NC2=C(C(=O)CC(c3ccc(OC)c(OC)c3)C2)C1c1ccc(O)cc1 (stereo unspecified)	10.4	1.48	3.3
CC(C)(C)C1CCC(CC2=C(C(=O)O)c3ccccc3C2=O)CC1 (stereo unspecified)	1.16	0.47	-1.33
S=C(NCCCCCN1CCC(c2c[nH]c3ccccc23)CC1)Nc1ccc(Cl)c(Cl)c1	1.88	1.44	2.15
OC1CCCN(Cc2ccc(-c3cccc(-c4nc5cc(F)ccc5[nH]4)c3)cc2)C1 (stereo unspecified)	7.7	7.1	5.69
Cc1cc(SC(C)(C)C)cc2c(Cl)c(C(N)=O)cnc12	89	93.7	85.8
Cc1ccc(-c2cc(C(=O)Nc3ccc(S(=O)(=O)N4CCCC(C)C4)cc3)[nH]n2)c(O)c1 (stereo unspecified)	-1.53	-1.98	-1.01

From ChEMBL document CHEMBL3433997, “St. Jude Leishmania screening dataset” (2016)
